Assay results reported in PubChem BioAssay (NCI).
About 83,000 compounds went through this panel and 20% of them were active in at least one assay; those are over-represented in the sample as a whole.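 Each cell line was grown in a 96-well plate and treated with one concentration of compound for 48 hours. Values below 10 were considered active.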 Active and inactive are the calls of the source.

Tests used:
Assay in all cases: NCI-60 one-dose screen, 48 h (100 = growth as untreated, 0 = no growth, -100 = all killed)
Conditions in all cases: 10 µM
[1] = test system: NCI-H23 lung
[2] = test system: NCI-H226 lung
[3] = test system: NCI-H322M lung
[4] = test system: HOP-62 NSCLC
[5] = test system: NCI-H522 lung
[6] = test system: A549/ATCC NSCLC
[7] = test system: 786-0 renal
[8] = test system: COLO 205 colon
[9] = test system: DU-145 prostate
[10] = test system: NCI-H460 lung

Measured: growth

C=C1c2c(C)nn(-c3ccc(OC)cc3)c2N(C)C23C[C@@H]1C1(C)c4c(C)nn(-c5ccc(OC)cc5)c4N(C)C(C)(C[C@H]12)C3 (stereo partly specified)
inactive: [1] 33.7% | [2] 48.7% | [3] 62.4% | [4] 59.9% | [5] 47.4% | [6] 15.4% | [7] 54.3% | [8] 23.6% | [9] 56.2%

CCN(CC)CCCC(C)Nc1nc(-c2ccc(OC)cc2)nc2cc(Cl)ccc12 (stereo unspecified)
inactive: [1] 73.2% | [2] 91.7% | [3] 65.4% | [4] 70.5% | [5] 35.6% | [6] 69.6% | [7] 65.5% | [8] 41.6% | [9] 77.9%

Nc1ncnc2[nH]c(=O)[nH]c12
inactive: [1] 103% | [2] 87.7% | [3] 103% | [4] 97.9% | [5] 105% | [6] 118% | [7] 102% | [8] 132% | [9] 99.5%

COc1cccc(Cn2c(-c3nonc3N)nc3ccccc32)c1
active: [10] 6.52% | [5] -18.4% | [8] -53.3% | [9] 4.99%
inactive: [1] 24.2% | [2] 49.2% | [3] 38.8% | [4] 29.9% | [7] 36.9%

Oc1[nH]c2ccc(Cl)cc2c1/C=c1/ccc2c(c1)N=C(c1cccs1)N=2
inactive: [1] 64.4% | [2] 85% | [3] 78.4% | [4] 83.1% | [5] 53.3% | [6] 63.5% | [7] 66.7% | [8] 73% | [9] 58.7%

O=C(Cc1csc2nc(-c3ccc(Cl)cc3)cn12)N/N=C/c1ccccc1O
active: [9] -8.65%
inactive: [1] 59.5% | [2] 56.2% | [3] 51.4% | [4] 40.3% | [5] 49.2% | [6] 36.9% | [7] 32.9% | [8] 16.5%

CC1(C)N=C(N)N=C(N)N1c1ccc(CCc2ccccc2)c(Cl)c1
active: [5] 1.84%
inactive: [1] 21.4% | [2] 32.4% | [3] 28.7% | [4] 26.3% | [10] 10.1% | [7] 20.3% | [8] 16% | [9] 27.1%

CCOC1(OCC)OC(c2ccccc2)=C(C#N)C(/C=C\c2ccccc2)C1(OCC)OCC (stereo unspecified)
inactive: [1] 82.4% | [2] 81.2% | [3] 84.3% | [4] 91.5% | [5] 82.3% | [6] 82.5% | [7] 87.4% | [8] 88.9% | [9] 89.7%

O=C1ON=[N+](c2ccc(Cc3ccc([N+]4=NOC(=O)C4CN4CCOCC4)cc3)cc2)C1CN1CCOCC1 (stereo unspecified)
inactive: [1] 62.1% | [2] 85.5% | [3] 82.5% | [4] 77% | [5] 37% | [6] 69.1% | [7] 74% | [8] 99.9% | [9] 101%

CC/C(=C(/c1ccc(OCCN(C)C)cc1)c1ccc(OC(=O)CCC(=O)c2c(C)[nH]c(/C=C3\N=C(c4ccc[nH]4)C=C3OC)c2C)cc1)c1ccccc1
inactive: [1] 52.3% | [2] 23.4% | [3] 75.3% | [4] 28% | [10] 51% | [7] 21.4% | [8] 28.3% | [9] 21.4%
active: [5] -0.572%

COc1cc2c(cc1OCCCCCCN1CCN(CC(=O)Nc3ccc(Cl)cc3C(=O)c3ccccc3Cl)CC1)N=CC1CCCN1C2=O (stereo unspecified)
active: [1] -56.1% | [2] -82% | [3] -97.8% | [4] -77.9% | [5] -69% | [6] -93% | [7] -85.4% | [8] -60.1%

CN(Cc1ccccc1)Cc1ccc([N+](=O)[O-])cc1I
inactive: [1] 107% | [2] 94.5% | [3] 92.9% | [4] 101% | [5] 86.7% | [6] 93.6% | [7] 97.8% | [8] 104% | [9] 95.6%

O=C1/C(=C\c2ccc(F)cc2)CN(C(=O)c2ccccc2F)C/C1=C\c1ccc(F)cc1
inactive: [1] 16.4% | [3] 77.6% | [6] 12.9%
active: [2] -32.9% | [4] -15.5% | [5] -69.5% | [7] -51% | [8] -42.9% | [9] -10.4%

CN(C)c1ccc(N=C2C=CC(=O)c3ccccc32)cc1
inactive: [1] 35.1% | [2] 91.7% | [3] 14.9% | [4] 82.5% | [5] 48.2% | [6] 28% | [7] 90.3% | [8] 11.8%
active: [9] -58%

CCCCN(CCCC)c1cc(C(=O)CCCCCN)c2ccccc2n1
active: [3] -30.8% | [6] -31.8% | [9] -81.1%
inactive: [1] 94.5% | [2] 93% | [4] 110% | [5] 76.9% | [7] 38.8% | [8] 17.4%

N#CCCN1C/C(=C/c2ccccc2)C(=O)/C(=C/c2ccccc2)C1
active: [5] -51.6%
inactive: [1] 78.9% | [2] 69.8% | [3] 86% | [4] 59.5% | [6] 76.6% | [7] 34.1% | [8] 59.4% | [9] 35.2%

COc1cc2nc(Nc3cccc(C(=O)O)c3)nc(N)c2cc1OC
inactive: [1] 128% | [2] 91.4% | [3] 126% | [5] 87.4% | [6] 104% | [8] 111% | [9] 102%
active: [4] -37.3% | [7] -9.99%

O=[N+]([O-])c1ccc(Oc2cc(Cl)c(Cl)cc2Cl)c(C(F)(F)F)c1
inactive: [1] 111% | [2] 94.6% | [3] 98.1% | [4] 95.3% | [5] 87.1% | [6] 91.1% | [7] 107% | [8] 122% | [9] 104%

CCCCCCc1cc(N=Nc2ccc(S(=O)(=O)Nc3cc(C)nc(C)n3)cc2)c(O)cc1O
inactive: [1] 102% | [2] 98% | [3] 93.5% | [4] 107% | [10] 110% | [5] 90.1% | [7] 102% | [8] 103% | [9] 114%

c1ccc2c(c1)oc1c3cccnc3ccc21
inactive: [1] 86.8% | [2] 87.4% | [3] 66% | [4] 86.7% | [5] 89.8% | [6] 94.1% | [7] 94.4% | [8] 104% | [9] 102%

O=C1/C(=C\c2ccccc2)CN(C(=O)c2ccccc2)C/C1=C\c1ccccc1
inactive: [1] 57.5% | [2] 37.3% | [3] 75.8% | [4] 37.1% | [6] 61.1% | [8] 41.5% | [9] 24.6%
active: [5] -0.751% | [7] 2.68%

Cc1ccc(S(=O)(=O)OCCN(CCOS(=O)(=O)c2ccc(C)cc2)c2c[nH]c(=O)[nH]c2=O)cc1
inactive: [1] 108% | [2] 99.2% | [3] 105% | [4] 108% | [5] 125% | [6] 101% | [7] 112% | [8] 115% | [9] 124%

COc1ccc(OC)c(/C=C/c2nc(SC)n(-c3ccc(Cl)cc3)n2)c1
inactive: [1] 59.7% | [2] 70.9% | [3] 73.3% | [4] 90.3% | [5] 81.6% | [6] 64.8% | [7] 86.8% | [8] 78.1% | [9] 93.9%

COC(=O)C1(C)Cc2cc(OC(C)=O)c(OC(C)=O)cc2N1 (stereo unspecified)
active: [5] -55.8%
inactive: [1] 91.5% | [2] 113% | [3] 116% | [4] 117% | [10] 107% | [7] 103% | [8] 53.7% | [9] 104%

N#CSCC1CC(O)(c2ccccc2)CC(c2ccc(Cl)cc2)O1 (stereo unspecified)
active: [5] 4.64%
inactive: [1] 35.6% | [2] 89.3% | [3] 52.4% | [4] 75.1% | [6] 68.5% | [7] 37% | [8] 59.2% | [9] 33%

CCOC(=O)N1C/C(=C/c2ccc(OC)cc2)C(=O)/C(=C/c2ccc(OC)cc2)C1
active: [7] -2.34%
inactive: [1] 46.3% | [2] 23.8% | [3] 71.1% | [4] 29.5% | [5] 39% | [6] 21.4% | [8] 24.5% | [9] 17.7%

Cc1ccc(CC#N)cc1C
inactive: [1] 110% | [2] 96.1% | [3] 101% | [4] 101% | [5] 98% | [6] 109% | [7] 103% | [8] 111% | [9] 85.4%

Cc1cc(Cl)nc(N(CCCNc2ccnc3cc(Cl)ccc23)Cc2cccs2)n1
active: [1] -12.9% | [10] 7.09% | [5] -0.273% | [8] -73.3%
inactive: [2] 41.1% | [3] 29.7% | [4] 23.1% | [7] 17.4% | [9] 30.7%

C[C@@H]1C=C2C(=O)O[C@@H]3CC[C@H](C1)[C@]23O
active: [5] 2.22% | [9] -25.9%
inactive: [1] 80.6% | [2] 106% | [4] 71.7% | [10] 80.9% | [6] 67.1% | [7] 103% | [8] 74%

CCCCCCCCCCCCCC[n+]1ccc(C(N)=O)cc1
active: [2] -7.94% | [10] 0.582% | [5] -21.7% | [7] -12.1% | [8] -100%
inactive: [1] 16.7% | [4] 10.5% | [6] 33.6% | [9] 22.8%

COc1ccccc1/C=C/C(=O)c1ccccc1
inactive: [1] 84.7% | [2] 85% | [4] 88.3% | [10] 90% | [5] 62.7% | [6] 67% | [7] 98.4% | [8] 84.8% | [9] 87.6%

Cn1c([N+](=O)[O-])cnc1/C=C1\Oc2cc(Cl)ccc2C1=O
active: [1] -22.8% | [10] -32.1% | [5] -53.8% | [6] 3.98% | [7] -6.4% | [8] -52.9% | [9] -18.3%
inactive: [2] 59.5% | [4] 16.5%

c1ccc(CNc2ncnc3scc(-c4cccs4)c23)nc1
inactive: [1] 53.5% | [2] 68.1% | [4] 65% | [5] 60.4% | [6] 56.6% | [7] 79.6% | [8] 89.7% | [9] 92.1%

O=C(Nc1ccncc1)C(=O)c1cn(S(=O)(=O)c2cccc(Cl)c2)c2ccccc12
inactive: [1] 54.2% | [2] 77.9% | [4] 79.3% | [10] 82.2% | [5] 32.1% | [6] 75.5% | [7] 72.8% | [8] 117% | [9] 83.9%

Cc1ccc(C)c(C(O)(c2cc(C)ccc2C)C2(O)CCCCC2)c1
inactive: [1] 88.5% | [2] 82.7% | [4] 112% | [10] 95.7% | [5] 61.4% | [6] 92.9% | [7] 90.6% | [8] 96.7% | [9] 104%

C#Cc1ccc(-n2c(/C=C/c3ccc(C(F)(F)F)cc3)nc3ncccc3c2=O)cc1
inactive: [1] 78.4% | [4] 37.6% | [10] 72.1% | [7] 53% | [8] 18.6% | [9] 46.2%
active: [2] -42.7% | [5] 4.27%

COc1cc(C(=C2O[C@@H]([C@H]3COC(C)(C)O3)[C@H]3OC(C)(C)O[C@@H]23)c2cc(OC)c(OC)c(OC)c2)cc(OC)c1OC
inactive: [1] 95.2% | [2] 94.4% | [4] 104% | [5] 106% | [6] 106% | [7] 97.2% | [8] 117% | [9] 112%

Nc1ncn(C2OC(CO)C(O)C2O)c(=O)n1 (stereo unspecified)
inactive: [1] 30.3% | [2] 29% | [6] 20.7% | [7] 12.2%
active: [4] -23% | [10] -1.43% | [5] -12.7% | [8] 2.62% | [9] -9.86%

CC/C(=C(/c1ccc(OCCN(C)C)cc1)c1ccc(OC(=O)CCCCC(=O)c2c(C)[nH]c(/C=C3\N=C(c4ccc[nH]4)C=C3OC)c2C)cc1)c1ccccc1
active: [5] 4.55%
inactive: [1] 86.7% | [2] 54.4% | [4] 77.9% | [10] 61.2% | [6] 52.4% | [7] 67.4% | [8] 72% | [9] 34.2%

O=C(/C=C/c1cc2ccccc2[nH]c1=O)c1ccc2c(c1)OCO2
inactive: [1] 98.5% | [2] 114% | [4] 98% | [10] 94.4% | [6] 93.4% | [7] 102% | [8] 95.7% | [9] 102%
active: [5] 3.16%
